Test results: PubChem BioAssay (NCATS)
Results filed as inconclusive are left out. Calls of active or inactive are those of the source. The call rests on the fitted dose curve; in most records, active means well fitted inhibition curve with a large enough effect; inconclusive means small, poorly fitted or top-dose-only effect; inactive means flat fitted curve, though single readings scatter.

Experiment: P-glycoprotein substrates identified in KB-8-5-11 adenocarcinoma cell line, qHTS therapeutic library screen (AID 1346987); further: nearly all actives have a fitted effect of over 65% in size
Settings: KB-8-5-11 (P-gp overexpressing) viability, CellTiter-Glo, 72 h; series mostly up to 44.5 µM; activity change, negative = cytotoxicity: at the top concentration
How it was run: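 P-gp-mediated resistance screen: KB-8-5-11 cells treated 72 h with compounds in dose-response. CellTiter-Glo viability.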
On the % scale 0 is the no-effect control and ±100 the full control effect; potency means the concentration at half of the fitted maximal effect.

Row | SMILES | activity change, negative = cytotoxicity | Potency | outcome
1 | Cn1c(SCC(=O)N2CCC[C@H]2C(=O)Nc2ccccc2-c2ccccc2)nc2ccccc21 | -13.6% (inactive) | – | –
2 | COc1cc2c(cc1OC)CN(C(=O)/C=C/c1c(-c3ccccc3)n(C)c3ncccc13)CC2 | – | 20.6 µM (active) | –
3 | CCC1C(=O)N(C)c2cnc(Nc3ccc(C(=O)NC4CCN(C)CC4)cc3OC)nc2N1C1CCCC1 (centres undefined) | – | 0.231 µM (active) | –
4 | CC(C)NC(=O)COc1cccc(-c2nc(Nc3ccc4[nH]ncc4c3)c3ccccc3n2)c1 | – | 8.2 µM (active) | –
5 | O=C(Nc1ccc(Cl)cc1)Nc1cccc(-c2cccc(N3CCCC3)n2)c1 | – | 20.6 µM (active) | –
6 | COc1cc(N2CCC(N)CC2)ccc1Nc1ncc(Cl)c(-c2c[nH]c3ccccc23)n1 | – | 4.11 µM (active) | –
7 | C/C=C(/C)C(=O)OC1C=C2C3C(C)C(C)C(OC(=O)C(C)C(C)O)CC3(C)CCC2(C)C2(C)CC(OC(C)=O)C3C(C)(C)C(O)C(=O)CC3(C)C12 (centres undefined) | 6.59% [at 17.3 µM] (inactive) | – | –
8 | COC1CC(=O)C23C(=O)NC(CC(C)C)C2C(C)C(C)=CC3/C=C(\C)CCCC1O (centres undefined) | -12.3% [at 17.3 µM] (inactive) | – | –
9 | CC(=O)O[C@@H]1C[C@]2(C)[C@@]3(CCC4[C@@]5(C)CC[C@H](O[C@@H]6O[C@H](C(=O)O)[C@@H](O)[C@H](OC7OC(CO)C(O)C(O)[C@H]7O[C@@H]7O[C@@H](C)[C@H](O)[C@@H](O)[C@H]7O[C@@H]7OC[C@](O)(CO)[C@H]7O)[C@H]6OC6OC(CO)C(O)C(O)C6O)C(C)(C)C5CC[C@]42C)OC[C@@]12CCC(C)(C)CC23 (some centres undefined) | -11.3% [at 9.29 µM] (inactive) | – | –
10 | CC(C)S(=O)(=O)Nc1ccc(F)c(C(=O)c2c[nH]c3ncc(-c4cccnc4)cc23)c1F | -6.3% (inactive) | – | –
11 | Cc1ccc(/C(=C\CN2CCCC2)c2cccc(/C=C/C(=O)O)n2)cc1 | -15.9% (inactive) | – | –
12 | CCC(CC)C(=O)OC12C(OC(=O)C(C)C)C(C)C3(O)C(C=C(CO)CC4(O)C(=O)C(C)=CC43)C1C2(C)C (centres undefined) | -15.3% [at 17.3 µM] (inactive) | – | –
13 | C=C1C(=O)OC2C=C(C)CC/C=C(\CO)CC(O)C12 (centres undefined) | – | – | inactive
14 | CCC(C)(OC(C)=O)C(=O)O[C@H]1[C@H](OC(C)=O)[C@]2(CO)[C@H](O)[C@H](O)[C@]3(C)C(=CCC4[C@@]5(C)CC[C@H](O[C@@H]6O[C@H](C(=O)O)[C@@H](O)[C@H](O[C@@H]7OC[C@H](O)[C@H](O[C@@H]8OC[C@H](O)[C@H](O)[C@H]8O)[C@H]7O)[C@H]6O[C@@H]6O[C@H](CO)[C@@H](O)[C@H](O)[C@H]6O)C(C)(C)C5CC[C@]43C)[C@@H]2CC1(C)C (some centres undefined) | -29% [at 9.29 µM] (inactive) | – | –
15 | CC#C[C@@H](CC(=O)O)c1ccc(OCc2cccc(-c3ccc(C(F)(F)F)cc3)c2)cc1 | -24.3% (inactive) | – | –
16 | CCCN1CCC=C(c2cc(-c3ccc(C)cc3)no2)C1 | -4.34% (inactive) | – | –
17 | CCCCc1ccc(NS(=O)(=O)c2ccc(F)cc2)cc1 | -11.7% (inactive) | – | –
18 | COC(=O)c1sccc1S(=O)(=O)Nc1ccc(Nc2ccccc2)cc1OC | -24.5% (inactive) | – | –
19 | C=C(C)[C@@H]1CC[C@]2(C(=O)O)CC[C@]3(C(=O)O)[C@H](CCC4[C@@]5(C)CCC(=O)C(C)(C)C5CC[C@]43C)C12 (some centres undefined) | -14.5% [at 17.3 µM] (inactive) | – | –
20 | O=C(NCc1ccc(OC(F)(F)F)cc1)C1c2c(F)cccc2C(=O)N1CCc1ccccn1 (centres undefined) | -17.6% (inactive) | – | –

Row | SMILES | activity change, negative = cytotoxicity | Potency | outcome
21 | C[C@H](CN(C)C)Oc1nc(Nc2cc3cccc(Cl)c3cn2)cnc1C#N | – | 2.91 µM (active) | –
22 | O=c1nc(-c2ccccn2)sc2ccccc12 | -4.86% (inactive) | – | –
23 | Cc1cccc(C)c1N(CCCc1cccnc1)C(=O)C(C)N (centres undefined) | -29.3% (inactive) | – | –
24 | COc1cc(C#N)ccc1S(=O)(=O)Nc1ccc2c(c1)cc(C)c(=O)n2C | -18.2% (inactive) | – | –
25 | CCO[C@H]1CN(C2CCC(O)(c3ccc4c(c3)OCO4)CC2)C[C@@H]1NC(=O)CNC(=O)c1cccc(C(F)(F)F)c1 (some centres undefined) | -4% (inactive) | – | –
26 | NCCCC(=O)O | -6.24% (inactive) | – | –
27 | C[C@H]1CC[C@@]2(OC1)O[C@H]1CC3[C@@H]4CC[C@@H]5C[C@@H](O[C@@H]6O[C@H](CO)[C@@H](O[C@@H]7O[C@@H](C)[C@H](O)[C@@H](O)[C@H]7O)[C@H](O)[C@H]6O[C@@H]6O[C@H](CO)[C@@H](O)[C@H](O)[C@H]6O)CC[C@]5(C)C4CC[C@]3(C)[C@H]1[C@@H]2C (some centres undefined) | – | – | inactive [at 9.29 µM]
28 | C=C(C)C(=O)O[C@H]1/C(C=O)=C\CC/C(CO)=C/[C@H]2OC(=O)C(=C)[C@@H]2[C@@H]1OC | 2.9% (inactive) | – | –
29 | CC1(C)OC[C@H](NC(=O)Nc2ccc(Br)cc2Br)[C@H](c2ccccc2)O1 | -22.9% (inactive) | – | –
30 | CCOC(=O)c1cnn(-c2ccccc2)c1NC(=O)c1cc2nc(-c3ccco3)cc(C(F)(F)Cl)n2n1 | -0.285% (inactive) | – | –
31 | CC1(CO)CC2C(O)C3=C(CC(C)(O)C2C1)C(=O)OC3 (centres undefined) | 0.305% (inactive) | – | –
32 | CCCCOc1ccc(S(=O)(=O)n2c(C)nc3ccccc32)cc1 | -17.3% [at 17.3 µM] (inactive) | – | –
33 | C/C=C/C=C/C=C/C(=O)O[C@@H]1C=C2COC(=O)[C@]2(O)[C@@]2(C)CCCC(C)(C)[C@H]12 | -7.86% [at 17.3 µM] (inactive) | – | –
34 | Cc1c(C(=O)Nc2ccc(N3CCC(N4CCOCC4)CC3)c(C#N)c2)cnn1-c1ccc(Cl)cc1 | – | 0.82 µM (active) | –
35 | CC(C)CCNC(=O)[C@H](CC(C)C)NC(=O)[C@H]1O[C@@H]1C(=O)O | 2.03% (inactive) | – | –
36 | CNC(=O)c1ccc2c(c1)CCO[C@H]2CCN1CCN(c2ccc(OC)cc2)CC1 | -16.4% (inactive) | – | –
37 | CCn1c2ccccc2c2cc(Nc3ccnc(NCCCN4CCOCC4)n3)ccc21 | – | 20.6 µM (active) | –
38 | CC[C@H]1OC(=O)[C@H](C)[C@@H](O[C@H]2C[C@@](C)(OC)[C@@H](O)[C@H](C)O2)[C@H](C)[C@@H](O[C@@H]2O[C@H](C)C[C@H](N(C)C)[C@H]2O)[C@](C)(O)C[C@@H](C)[C@@H]2N[C@@H](COCCOC)O[C@@H]([C@H]2C)[C@]1(C)O | -4.4% (inactive) | – | –
39 | CCc1cc2c(cc1CC)CC(NCC(O)c1ccc(O)c3[nH]c(=O)ccc13)C2 (centres undefined) | 8.45% (inactive) | – | –
